From PubChem BioAssay (Tox21)
Inconclusive results are not listed. The source made the active and inactive calls. Unless noted, calls come from the whole dose curve; as a rule, active = well fitted curve in the direction sought with a large enough effect in the repeat runs; inconclusive = weak or mixed curves; inactive = no such curve, though single readings can be large; an effect the other way counts as inactive or inconclusive.

Assays:
[1] = qHTS assay to identify small molecule antagonists of the androgen receptor (AR) signaling pathway using the MDA cell line in the presence of 0.5 nM R1881 - cell viability counter screen (AID 1259242); note: nearly all actives have a fitted effect of over 45% in size
Procedure, shortened: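 Viability of MDA-kb2 cells was multiplexed with the luciferase AR readout; after 16 hr with compounds and R1881 at 0.5 nM final, CellTiter-Fluor fluorescence was recorded.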

[2] = molecular target: Estrogen receptor (Homo sapiens) (UniProt P03372); test: qHTS assay to identify small molecule antagonists of the estrogen receptor alpha (ER-alpha) signaling pathway using the BG1 cell line in the presence of 0.1 nM 17-beta-estradiol (AID 1259244); note: nearly all actives have a fitted effect of over 50% in size
Procedure, shortened: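 Estradiol at 0.1 nM (final) stimulates the endogenous ER-alpha of VM7Luc4E2 cells carrying an ERE-driven luciferase; compounds are co-incubated 22 h at 37C and luciferase output quantified by luminescence.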

[3] = qHTS assay to identify small molecule HDAC inhibitors (AID 1259364);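 note: wild-type HCT-116 cells with endogenous class I/II HDAC activity; top concentration of the series differs between compounds; nearly all actives have a fitted effect of over 45% in size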
Procedure, shortened: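 Read-out: luminescence of HDAC-Glo I/II reagent, 30 min RT, reflecting class I/II deacetylase activity in whole HCT-116 cells pre-exposed 2 h to DMSO-dissolved compounds.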

[4] = qHTS assay to identify small molecule HDAC inhibitors - cell viability counter screen (AID 1259365); note: series mostly up to about 92 µM; nearly all actives have a fitted effect of over 50% in size
Procedure, shortened: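 HCT-116 wild-type, overnight attachment; 2hr drug exposure, 37C; CellTiter-Glo luminescent ATP readout after 30min RT.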

[5] = qHTS assay to identify small molecule agonists of the sonic hedgehog signaling (Shh) pathway - cell viability counter screen (AID 1259366); note: nearly all actives have a fitted effect of over 50% in size
Procedure, shortened: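 Compounds in DMSO were pin-transferred onto 3T3 Gli1-Luc cells that had settled 4hr; plates then stood 24hr at 37C and 5% CO2. One hour before the end, CellTiter-Fluor was added and fluorescence recorded.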

[6] = qHTS assay to identify small molecule antagonists of the sonic hedgehog signaling (Shh) pathway - cell viability counter screen (AID 1259367); note: nearly all actives have a fitted effect of over 55% in size
Procedure, shortened: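 Seed 3T3 Gli1-Luc cells at 2,000 per well; incubate 4 hr; add compound in DMSO, then conditioned medium; incubate at 37C with 5% CO2; add CellTiter-Fluor after 23 hr; read fluorescence 1 hr later.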

[7] = qHTS assay to identify small molecule antagonists of the sonic hedgehog signaling (Shh) pathway (AID 1259369; calls by dose curve; note: nearly all actives have a fitted effect of over 45% in size)
Procedure, shortened: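 For antagonist detection, the reporter line received test compounds together with conditioned medium, incubated 24hr at 37 C, 5% CO2, then luminescence was recorded following 30min room-temperature luciferase reagent incubation.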

[8] = molecular target: Estrogen receptor beta (Homo sapiens) (UniProt Q92731); test: qHTS assay to identify small molecule agonists of the estrogen receptor beta (ER-beta) signaling pathway (AID 1259377; active = well fitted activation curve with a large enough effect in the signal ratio in the repeat runs, not every such curve was filed as active; the % refers to the signal ratio)
Procedure, shortened: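 qHTS in ER-beta-UAS-bla HEK293T cells: 6 hr settling, then 16 hr compound at 37C, then LiveBLAzer substrate 2 h at RT before fluorescence reading.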

[9] = molecular target: Estrogen receptor beta (Homo sapiens) (UniProt Q92731); test: qHTS assay to identify small molecule antagonists of the estrogen receptor beta (ER-beta) signaling pathway (AID 1259378; active = well fitted inhibition curve with a large enough effect in the signal ratio in the repeat runs, not every such curve was filed as active; the % refers to the signal ratio)
Procedure, shortened: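 ER-beta-UAS-bla HEK293T cells in 2% charcoal-stripped FBS medium treated with compound plus 1nM final 17-beta-estradiol for 16 hr at 37C. Beta-lactamase reporter read by FRET substrate fluorescence after 2 hours at room temperature.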

[10] = qHTS assay to identify small molecule agonists of the androgen receptor (AR) signaling pathway in the presence of an antagonist - cell viability counter screen (AID 1259379);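 note: MDA-kb2 human breast cancer cells carrying an MMTV luciferase reporter; series mostly up to about 92 µM; nearly all actives have a fitted effect of over 25% in size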
Procedure, shortened: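 Seed MDA-kb2 at 3,000 cells/well; incubate 5 hr, 37C, 0% CO2. Add nilutamide to 3.0uM final, then pin compounds at 15 concentrations. Incubate 16 hr. Add CellTiter-Fluor at 15 hr, read fluorescence after 1 hr.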

[11] = qHTS assay to identify small molecule agonists of the estrogen receptor beta (ER-beta) signaling pathway - cell viability counter screen (AID 1259380); note: nearly all actives have a fitted effect of over 30% in size
Procedure, shortened: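 CellTiter-Glo read, 30 min RT, same wells as bla assay; cells ER-beta-UAS-bla HEK293T; 16 hr compound, 37C; medium 2% charcoal-stripped FBS.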

[12] = qHTS assay to identify small molecule antagonists of the estrogen receptor beta (ER-beta) signaling pathway - cell viability counter screen (AID 1259382); note: series mostly up to about 92 µM; nearly all actives have a fitted effect of over 55% in size
Procedure, shortened: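 In this multiplexed counter screen, cells were seeded at 2,000 per well in medium with 2% charcoal-stripped FBS and incubated 6 hr before compound and 1nM final E2 were added. Sixteen hours later, ATP-based luminescence reported viability.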

[13] = molecular target: Estrogen receptor (Homo sapiens) (UniProt P03372); test: qHTS assay to identify small molecule agonists of the estrogen receptor alpha (ER-alpha) signaling pathway in the presence of an antagonist (AID 1259383; calls by dose curve; note: top concentration of the series differs between compounds; nearly all actives have a fitted effect of over 15% in size)
Procedure, shortened: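 Stably transfected VM7Luc4E2 reporter cells, kept 5 days in charcoal-stripped serum, received ICI-182,780 at 10.0nM final before compound addition. Following 22hr incubation at 37C and 5% CO2, luciferase signal was read by luminescence.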

[14] = qHTS assay to identify small molecule agonists or antagonists of the thyroid stimulating hormone receptor (TSHR) signaling pathway - wild type cell line counter screen (AID 1259384; calls by dose curve)
Procedure, shortened: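 Wild-type Hek293 cells, 800/well, 18 h at 37C, then compound with Ro20-1724 for 30 min RT. cAMP by HTRF (cAMP-d2/anti-cAMP cryptate), 1 h RT, fluorescence read. 15 concentrations, triplicates.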

[15] = molecular target: Thyrotropin receptor (Homo sapiens) (UniProt P16473); test: qHTS assay to identify small molecule antagonists of the thyroid stimulating hormone receptor (TSHR) signaling pathway (AID 1259385; calls by dose curve; note: nearly all actives have a fitted effect of over 20% in size)
Procedure, shortened: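 TSHR-HEK293 cells (800/well) plated 18 h, then compounds with Ro20-1724 and TSH at 1.5 ng/mL final, 30 min at room temperature. cAMP quantified by HTRF (cAMP-d2/anti-cAMP-cryptate, 1 h); 15 concentrations in triplicate.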

[16] = qHTS assay to identify small molecule agonists of the sonic hedgehog signaling (Shh) pathway (AID 1259368; calls by dose curve;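 note: NIH/3T3-derived 3T3Gli1-Luc cells carrying a stable Gli1-driven firefly luciferase reporter; series mostly up to about 92 µM; nearly all actives have a fitted effect of over 15% in size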)
Procedure, shortened: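 A Gli1 transcriptional response element controlled firefly luciferase in 3T3Gli1-Luc cells. Compounds and a positive control were added 4 hr after plating, and cells were incubated a further 24 hr at 37 C before luminescence detection.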

[17] = qHTS assay to identify small molecule phospholipidosis (PLD) inducers (AID 1259344; active = well fitted curve in the direction sought with a large enough effect; an effect the other way counts as inactive or inconclusive)
Procedure, shortened: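 Quantitative HTS in HepG2: compound plus LipidTOX Red dye for 24 h, paraformaldehyde fixation with Hoechst 33342, widefield high-content imaging; amiodarone as positive and DMSO as negative control.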

Measured: Potency

Sequence of Thyrotropin receptor (Homo sapiens) (P16473 whole entry, looked up): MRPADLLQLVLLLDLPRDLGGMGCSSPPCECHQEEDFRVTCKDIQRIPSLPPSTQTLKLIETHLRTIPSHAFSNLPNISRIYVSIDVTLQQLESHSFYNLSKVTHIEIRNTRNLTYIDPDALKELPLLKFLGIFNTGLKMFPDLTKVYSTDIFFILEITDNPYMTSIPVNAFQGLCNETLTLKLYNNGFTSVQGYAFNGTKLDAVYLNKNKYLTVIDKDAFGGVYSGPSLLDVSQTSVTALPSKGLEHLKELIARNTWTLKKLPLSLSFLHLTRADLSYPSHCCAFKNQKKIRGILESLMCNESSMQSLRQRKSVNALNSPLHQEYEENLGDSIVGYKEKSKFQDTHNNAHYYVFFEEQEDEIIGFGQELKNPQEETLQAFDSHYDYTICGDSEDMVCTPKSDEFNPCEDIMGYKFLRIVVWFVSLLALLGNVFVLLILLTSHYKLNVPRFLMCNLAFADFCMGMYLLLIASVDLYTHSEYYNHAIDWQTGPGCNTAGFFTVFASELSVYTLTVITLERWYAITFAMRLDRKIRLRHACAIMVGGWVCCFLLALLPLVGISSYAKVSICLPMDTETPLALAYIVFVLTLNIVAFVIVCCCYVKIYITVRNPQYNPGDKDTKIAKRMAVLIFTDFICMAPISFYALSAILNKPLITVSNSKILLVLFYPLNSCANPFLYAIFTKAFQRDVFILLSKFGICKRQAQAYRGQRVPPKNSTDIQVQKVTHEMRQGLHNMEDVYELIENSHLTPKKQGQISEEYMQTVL
Sequence of Estrogen receptor (Homo sapiens) (P03372 whole entry, looked up): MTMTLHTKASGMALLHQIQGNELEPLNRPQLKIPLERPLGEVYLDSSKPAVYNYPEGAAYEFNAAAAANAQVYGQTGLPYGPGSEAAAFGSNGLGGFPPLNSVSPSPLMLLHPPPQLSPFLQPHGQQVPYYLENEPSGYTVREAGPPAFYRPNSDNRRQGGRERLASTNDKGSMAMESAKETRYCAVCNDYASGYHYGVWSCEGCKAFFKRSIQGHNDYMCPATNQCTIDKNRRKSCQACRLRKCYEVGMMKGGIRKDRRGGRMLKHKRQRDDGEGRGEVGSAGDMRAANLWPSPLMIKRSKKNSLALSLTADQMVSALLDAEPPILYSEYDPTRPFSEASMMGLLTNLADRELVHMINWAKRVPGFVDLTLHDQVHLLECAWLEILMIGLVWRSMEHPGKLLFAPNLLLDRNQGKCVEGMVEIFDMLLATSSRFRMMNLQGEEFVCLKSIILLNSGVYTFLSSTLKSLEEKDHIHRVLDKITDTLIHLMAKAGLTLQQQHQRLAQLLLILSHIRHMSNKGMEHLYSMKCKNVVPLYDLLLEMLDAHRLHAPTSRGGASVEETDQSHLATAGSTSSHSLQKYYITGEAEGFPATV
Sequence of Estrogen receptor beta (Homo sapiens) (Q92731 whole entry, looked up): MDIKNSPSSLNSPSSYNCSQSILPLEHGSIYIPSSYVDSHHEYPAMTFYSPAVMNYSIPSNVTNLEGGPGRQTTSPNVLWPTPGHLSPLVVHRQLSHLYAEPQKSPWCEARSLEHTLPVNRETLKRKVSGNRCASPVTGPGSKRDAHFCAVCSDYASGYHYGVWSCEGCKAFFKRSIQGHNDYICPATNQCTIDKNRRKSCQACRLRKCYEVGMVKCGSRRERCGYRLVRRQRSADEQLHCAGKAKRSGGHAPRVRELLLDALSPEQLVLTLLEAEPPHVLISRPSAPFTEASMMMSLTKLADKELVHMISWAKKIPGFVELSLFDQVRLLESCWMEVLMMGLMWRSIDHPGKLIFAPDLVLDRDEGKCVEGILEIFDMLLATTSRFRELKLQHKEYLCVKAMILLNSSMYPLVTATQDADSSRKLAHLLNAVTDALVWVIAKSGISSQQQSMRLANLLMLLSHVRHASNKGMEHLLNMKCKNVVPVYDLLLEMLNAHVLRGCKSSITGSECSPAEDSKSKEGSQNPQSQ

COc1cc(OC)nc(NC(=O)NS(=O)(=O)c2ncccc2C(=O)N(C)C)n1
not listed: [16] | [17]
inactive: all other assays above

CCCSC(=O)N(CCC)CCC
not listed: [2] | [8] | [9] | [13] | [17]
inactive: all other assays above

C(CCOCC1CO1)COCC1CO1 (configuration not stated)
inactive: [1] | [2] | [3] | [4] | [5] | [10] | [12] | [13] | [15]

CC1(C)CON(Cc2ccccc2Cl)C1=O
not listed: [7] | [17]
inactive: all other assays above

CCCCN(CCCCO)N=O
not listed: [2] | [17]
inactive: all other assays above

C[C@]1(O)CC[C@H]2[C@@H]3CCC4=CC(=O)CC[C@]4(C)[C@@]3(F)[C@@H](O)C[C@@]21C
not listed: [2] | [7] | [8] | [9] | [11] | [13] | [17]
inactive: all other assays above

CNC(=O)Oc1cccc(C(C)C)c1
not listed: [2] | [8] | [9] | [13] | [17]
inactive: all other assays above

O=[N+]([O-])c1ccc(CBr)cc1
not listed: [8] | [9] | [17]
inactive: all other assays above

C=CC1CC=CCC1 (configuration not stated)
not listed: [14] | [16] | [17]
inactive: all other assays above

NC(=O)O
not listed: [8] | [9] | [11] | [17]
inactive: all other assays above

COc1ccc(C(=O)N2CCCC2=O)cc1
not listed: [2] | [8] | [9] | [13]
inactive: all other assays above
